Test results reported in the supplement of paper PMC6555819.

Key:
Assay in all cases: PBM binding z-score (relative to random genomic background probes); higher = stronger binding; sequences stand for … in GC…GCGATTGACAGCGTAGAATGAAGG
[1] = system: RARb homodimer (NR concentration 270 nM)
In short: (§1)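 Custom Agilent 4×180K protein-binding microarrays carried double-stranded probes. Their 34-nt variable regions held direct-repeat seeds, single-nucleotide variants, half-site ablations and random human genomic background sequences. Arrays were incubated 1 h with ligand-free nuclear receptor dimers in PBS pH 7.4, 2% milk, 0.02% Triton X-100, 1 mM DTT, 0.2 mg/mL BSA and 0.4 mg/ml salmon testes DNA. Antibodies against each partner (one per run) detected binding, and scanned fluorescence was regression-normalized. Binding z-scores use random background probes as reference.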

[2] = system: RARg:RXRa (NR concentration 270 nM, RXRa partner concentration 90 nM)
In short: as §1

[3] = system: RARg homodimer (NR concentration 270 nM)
In short: as §1

[4] = system: RXRa DBDmut IVT, anti-RXR (DBD mutation: RXRa K156A/R161A, NR concentration 90 nM)
In short: as §1

[5] = system: RXRa homodimer (NR concentration 180 nM)
In short: as §1

[6] = system: THRa:RXRa (NR concentration 90 nM, RXRa partner concentration 90 nM)
In short: as §1

[7] = system: THRa homodimer (NR concentration 90 nM)
In short: as §1

[8] = system: VDR homodimer (NR concentration 270 nM)
In short: as §1

Sequence	PBM binding z-score [1]	PBM binding z-score [2]	PBM binding z-score [3]	PBM binding z-score [4]	PBM binding z-score [5]	PBM binding z-score [6]	PBM binding z-score [7]	PBM binding z-score [8]
TCATATAGGTGAATGCTAGGTGAAAGTCCGATCT	0.945	1.54	0.61	1.39	0.992	2.06	0.5	-0.483
AGAACGAGGGCAATGAGTGGATAGCACGGGTGGC	0.709	0.805	1.49	1.05	0.694	0.576	-0.226	0.818
GCGACTGGGGCAAAGCCGGTTACCATAAGGTTGG	0.363	-0.242	0.26	-0.988	-0.295	0.48	-0.526	-0.688
TCATATAGCTAAACAGGTGAAAGTCCGTAAGTTA	0.282	0.0319	-0.0908	0.797	0.266	0.318	-0.358	0.105
CCTGCTAGGTCCTGGTCAGCTAATCTACAGTATG	0.0603	-0.177	-0.17	-0.107	-0.298	-0.0341	-0.199	-0.989
ACTAGCAGGCCAAGGGTTACTCAAGATTAGTCCG	0.787	0.885	0.852	-0.129	1.08	0.78	-0.538	-0.236
GCTGCTGGGTCAGGTTGGTCAGCTAACGGGTACG	2.57	1.94	2.78	-0.0156	0.839	1.21	0.312	0.573
CCTATTAGTTTACCATAAGGGCAACCGAAGCTCG	1.96	1.14	1.1	0.915	0.566	2.06	1.39	1.03
TGAATGAGGTTAAAGATCCGGGAACGTGGCGTCG	0.578	1.5	1.05	1.22	2.61	2.12	0.411	0.437
TCATATAGGTAAATGCTAGTTGAAAGTCCGATCT	-0.114	0.306	0.163	1.59	0.682	0.27	-0.299	0.45
TTACCAAGGTGAAAGGACGTTGATGCACGCCTTG	0.523	0.792	0.651	-0.0859	0.819	1.36	0.386	-0.00942
GGAACGAGAGCATTCGAGTTGATAGCATGGCGAT	-1.06	-0.435	-0.276	0.441	-0.118	1.04	-1.57	-0.57
CAGACTAGGTCACAGAGGTCAAAGTCCGTGCGTA	5.42	7.17	7.46	3.41	7.88	4.6	2.91	7.08
ACTAGCAGGCCTAGTTTGGGTCACTCAAACAAAG	1.42	0.276	0.565	-0.626	0.395	1.91	0.883	0.0469
CGAACGAGGGCATGAGTTGACAGCAAATGCCGAT	0.912	1.52	1.6	2.28	0.957	1.45	-0.266	1.65
ATAGGTAGGTTAGCTGGGGTCATTCAGACTAGGC	4.09	4.35	3.5	2.2	5.46	5.2	3.51	5.44
AGAACGAGGGCACGCTGAGTTGATGGCAGAGTAG	1.37	2.06	2.33	1.76	1.53	1.89	0.0857	1.71
CTCGAAAGGTCGGTTGAGGTGAGAATACGGATAA	2.21	3	3.18	0.839	2.33	4.84	1.13	0.742
CAAACTAGGTCAAGGTCATAGTCGGTTTGTGCCA	4.91	5.78	6.44	2.95	5.54	4.38	3.83	4.29

Sequence	PBM binding z-score [1]	PBM binding z-score [2]	PBM binding z-score [3]	PBM binding z-score [4]	PBM binding z-score [5]	PBM binding z-score [6]	PBM binding z-score [7]	PBM binding z-score [8]
CCAGACAGGTGAGAAGGTAACTCACCCTCGATTA	0.972	0.89	0.67	0.134	0.806	0.55	0.193	-0.0144
GATACTGGGTCAGCTAGAGGCCAGAGTATGGAAA	2.73	5.04	3.76	-0.654	1.82	1.75	-0.395	0.0442
CGTCCAAGCTCAAAGGTCAGTGAAGAGATGACGG	4.4	4.58	5.11	0.306	4.05	2.33	0.0443	0.215
AGAACGAGGGCAATGAGTTGATAACACGGGTGGC	0.742	1.31	1.53	1.96	0.961	1.04	-0.289	3.3
TCCGACAGGTGAAGGTAACTCAGGTACGCAGTCG	0.334	0.325	0.374	0.258	0.788	1.3	-0.0593	0.0508
TCATATAGGTAAAAGGTGAATGTCGGTGTGGTAA	1.88	1.75	1.04	1.81	2.85	1.5	0.686	0.531
TCATATAGGTAAACAGGTGAGAGTCCGTAAGTTA	0.672	0.456	0.431	1.08	0.983	0.521	0.361	0.486
CATCGGAGGACAGAAGGTCAGAGCTGTCCGCTTT	3.44	3.28	2.93	-0.108	1.8	2.07	0.044	0.139
CGTCAAAGTTCAACTAAGGTAACGCAAAGCACGC	4.28	5.94	6.37	4.62	4.92	5.48	2.13	3.54
CCTCGGAGGACAGAAGATCAGAGCTGTCCGCTTT	-0.501	-0.0315	0.0841	-0.174	-0.41	-0.0672	-0.73	-0.8
CTGAGTAGGTTATGGGGCATTCAGGCAACGGTGA	0.905	0.544	0.679	-0.017	0.713	0.647	-0.0528	-0.0687
AAAATGAGGTTATTAAGATCAGGGAATTGCGGTC	0.725	1.16	0.933	2.27	1.78	2.28	0.636	1.19
AGAATGAGGTTATACGTAGATCAGTGAAGAAAGT	0.6	1.71	1.14	1.92	2.12	1.99	0.44	0.703
TAGCCTAGGTCATGCAGGCCAGTATAGTGTCGGC	2.76	4	4.12	0.936	2.96	3	0.919	0.989
TAGCTTAGGTCATTGGGCCAGTATAGTACGCATC	3.1	4.29	4.56	2.23	3.26	3.37	2.15	1.36
CAAACTAGGTTAAAGGTCAAAGTCGAGCCAACCA	4.47	7.04	5.43	2.13	8.81	3.85	0.829	2.96
TCTTGTAGATCAATAGAGGTTGAGAAAGTGCGCT	-0.259	0.00331	-0.196	0.738	0.307	0.629	-0.723	-0.179
GATACAGGGTCAAAGCCAGAGTACGCGTATTGAT	2.86	5.42	4.41	3.04	5.84	3.25	0.312	2.99
CGAACTAGGTCATTGACAAGACAGTGAATAGTAA	2.2	3.71	4.21	1.81	2.68	2.3	0.53	0.774

Sequence	PBM binding z-score [1]	PBM binding z-score [2]	PBM binding z-score [3]	PBM binding z-score [4]	PBM binding z-score [5]	PBM binding z-score [6]	PBM binding z-score [7]	PBM binding z-score [8]
ATCGAAAGGTAGAGGTGAGTATAGAGAAAGGGAA	1.19	0.75	1.07	-0.488	0.652	0.94	0.25	0.0183
AGAATGAGGTTTTACGTAGATCAGGGAAGAAAGT	-0.169	-0.132	0.114	0.185	-0.108	0.3	0.0915	0.172
AATACAGGGTCATCGTAGGCCAGAGGACGCACAG	3.8	5.78	5.21	3.64	7.03	4.56	1.75	3.53
TAGCCTAGGTCAGATCGGGCCAGAATACGCTATA	1.78	2.58	2.95	-0.569	1.29	4.06	-0.133	-0.288
TCTAGTTGGGCACGGAGGTCACACACGACGGGTA	4.1	4.07	3.83	0.548	4.43	3.34	1.83	2.63
TCTAGTAGATCAGCAGGTTAAGAAAGCTGGCCAA	-0.0798	-0.00824	-0.453	0.645	0.438	0.0763	-1.15	-0.213
TCATATAGTTAAAAGGTGAAAGTCGGTGTGGTAA	1.92	1.69	0.989	1.66	2.31	1.6	0.712	0.721
TCAATGAGGTTAAAGATCAGGGAACGTGGCGTCG	0.614	2.41	1.32	1.88	4.18	2.42	0.288	0.855
ATCTCTAGGTAAGAAGTTCAGTGAAAGAGAGGAC	1.85	1.25	1.48	0.26	0.531	0.982	0.234	1.52
ATCTCTAGGTAAAAGTTCAGTGAGTCCCGAGGAT	2.32	1.86	1.93	0.855	1.73	1.13	0.291	2.34
CAAACTAGGTCACCGGAAGGTCAATGTCCGCATG	5.62	8.18	7.34	2.27	5.58	4.36	2.94	3.01
CCTACTGGGCCATTCAGAGGTGATTGATCATATG	0.207	0.611	0.223	-0.252	0.178	0.505	-0.356	-0.44
CCAGACAGGTGAAAGTTAACTCAGTCTGGTACGC	0.569	0.669	0.306	-0.00485	1.2	0.251	-0.579	-0.235
ACTAGTTGGTGAGCTGAGGTCACACACAATTCGG	3.86	3.85	3.11	0.874	4.01	4.44	5.07	3.31
ACTAGTTGATCAGCTGAGGTCACACACAATTCGG	4.17	3.71	3.35	1.75	3.94	4.3	4.96	4.13
ATATGTAGGTTACATCCGGGTCGTTCAGGCTATG	1.5	1.78	1.28	1.22	1.54	2.53	1.24	1.82
TCTGCTAGGTCAGTTGGTCAGGTAACGAGCTGCC	2.67	2.55	3.52	0.427	0.908	1.95	0.951	-0.545
CCTTACGGGTCAAGGTCATAGCACGGGTGGTACG	4.87	6.23	6.45	2.02	7.01	4.18	3.42	3.71
